This is a sample that favours compounds with a hit; in the whole collection about 2.8% have one here.
Pol iota inh – qHTS for Inhibitors of Polymerase Iota; Potency, µM (titrated, usually from 115 µM), most hits filed as inhibitors; Pol iota fluorescent replication assay, 10 min; 390,000 tested, 1% active; DNA polymerase iota (Homo sapiens), Q9UNA4
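Fluorescent replication assay read twice, at 0 min and 10 min after adding 50 nM (final) substrate. Enzyme (10 nM) and compounds were first incubated 15 min at room temperature; enzyme-free buffer wells were negative controls.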
WRN inhibitor – qHTS for Inhibitors of WRN Helicase | WRN helicase unwinding, fluorescent forked duplex, kinetic | Potency, µM (top dose mostly 114 µM), most hits filed as inhibitors | 360,000 tested, 0.46% active; note: nearly all actives have a fitted effect of over 55% in size
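WRN at 20 nM final was preincubated with compound for 15 min at room temperature; reaction started with 100 nM forked duplex oligonucleotide carrying fluorophore and quencher plus 2 mM ATP (final). Unwinding followed kinetically by red fluorescence (ex 525/em 598 nm).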
PI5P4K alpha inh – qHTS for Inhibitors of phosphatidylinositol 5-phosphate 4-kinase (PI5P4K); Phosphatidylinositol 5-phosphate 4-kinase type-2 alpha (Homo sapiens), P48426; PI5P4Kalpha enzyme, ADP-Glo luminescence, 60 min; hits give low values; max response, %; 330,000 tested, 1.2% active; AID 652105, 2013; active = max response of -50% or lower; inconclusive = between -30% and -50%; inactive = -30% or higher; note: value at the top dose of about 77 µM
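qHTS, 1536-well: enzyme/substrate mix, compound by pin tool, 5 microM ATP final; RT 60 min; ADP-Glo reagents 1 (45 min) then 2 (30 min); luminescence.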
POLB inh – qHTS Assay for Inhibitors of DNA Polymerase Beta | P06746 | AID 485314, 2010 | Potency, µM (doses to about 114 µM), hits mostly inhibitors | Pol beta primer extension/strand displacement, fluorescence kinetic | 340,000 tested, 1.3% active
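Reaction started by 50 nM substrate onto compound-treated Pol beta (10 nM, 15 min preincubation, room temperature); plates read at 0 min and 10 min. Normalized concentration-effect data fitted by four-parameter Hill equation.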
Pol eta inh-1 – qHTS for Inhibitors of Polymerase Eta; DNA polymerase eta (Homo sapiens), Q9Y253; recombinant Pol eta, fluorescent DNA replication assay; Potency, µM (top dose mostly 114 µM), actives largely listed as inhibitors; 390,000 tested, 1.2% active; AID 588591, 2011
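Fluorescent replication assay: 50 nM final substrate added after a 15 min room-temperature compound preincubation with 10 nM enzyme. Signal taken at 0 min and again at 10 min.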
Pol kappa inh-1 – qHTS for Inhibitors of Polymerase Kappa. AID 588579, 2011. DNA polymerase kappa (Homo sapiens), Q9UBT6. Potency, µM (titrated, usually from 107 µM), hits mostly inhibitors. purified Pol kappa, fluorescent DNA synthesis assay, 10 min. 400,000 tested, 0.53% active
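Kinetic fluorescence readout at 0 and 10 min followed reaction start with substrate at 50 nM final. Beforehand, enzyme (10 nM Pol kappa) stood 15 min with compound at room temperature; buffer-only wells were negative controls.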
PGK validate – qHTS for inhibitors of Phosphogylcerate Kinase: Hit Validation Screen | shares compounds with Pol kappa inh-1 | TbPGK coupled GAPDH assay, Kinase-Glo luminescence | Potency, µM (titrated, usually from 57.5 µM), usual class: inhibitors | 500 tested, 79% active | AID 686980, 2013; note: nearly all actives have a fitted effect of over 65% in size
POLI cherry-pick – qHTS for Inhibitors of Polymerase Iota: Confirmatory Assay for Cherry-picked Compounds; shares compounds with Pol kappa inh-1; Pol iota primer extension, TAMRA/BHQ fluorescence; Potency, µM, hits mostly inhibitors; 1,500 tested, 77% active; AID 720496, 2013
GALK confirm – Confirmation Assay for Inhibitors of Human Galactokinase (GALK) | shares compounds with Pol eta inh-1 | purified GALK, Kinase-Glo ATP depletion luminescence | Potency, µM (highest dose often 115 µM), most hits filed as inhibitors | 150 tested, 70% active | AID 2015, 2009
GALK redox cs – Confirmatory Assay for Inhibitors of Human Galactokinase (GALK): Phenol-HRP redox assay counterscreen; shares compounds with Pol eta inh-1; Phenol red-HRP H2O2 redox cycling, absorbance 600 nm; Potency, µM (top dose mostly 115 µM), actives largely listed as inhibitors; 150 tested, 40% active
HEK293 viability – Secondary Assay for Inhibitors of Human Galactokinase (GALK): HEK-293 Cell Viability Assay; shares compounds with Pol eta inh-1; Potency, µM (titrated, usually from 46.1 µM), usual class: inhibitors; HEK-293 viability, ATP luminescence (CellTiter-Glo), 24/48 h; 170 tested, 10% active
Pol kappa inh-2 – qHTS for Inhibitors of Polymerase Kappa: Confirmatory Assay for Cherry-picked Compounds; Potency, µM, hits mostly inhibitors; purified Pol-kappa, fluorescent strand-displacement substrate; 920 tested, 76% active; shares compounds with Pol eta inh-1
Pol eta inh-2 – qHTS for Inhibitors of Polymerase Eta: Confirmatory Assay for Cherry-picked Compounds | Potency, µM, most hits filed as inhibitors | Pol eta primer extension, TAMRA/BHQ fluorescence, 10 min | AID 720502, 2013 | shares compounds with Pol eta inh-1 | 2,600 tested, 64% active
Each line names hits and unclear results; the compound was inactive in the other large screens (follow-up assays come after a bar, where shown). Unless noted, calls come from the whole dose curve; as a rule, active = well fitted curve in the direction sought with a large enough effect; inconclusive = small, poorly fitted or top-dose-only effect, or another doubt; inactive = no such curve, though single readings can be large; an effect the other way counts as inactive or inconclusive.

COc1ccc(NC(=O)CCc2nc3cccnc3n2-c2ccccc2)cc1Cl	none (no result: WRN inhibitor, PI5P4K alpha inh)
O=C1NC(=O)/C(=C/c2ccc(-c3cccc([N+](=O)[O-])c3)o2)S1	Pol iota inh inconclusive, WRN inhibitor 32µM, PI5P4K alpha inh -51, Pol eta inh-1 22µM | PGK validate 18µM | Pol eta inh-2 inconclusive
O=C(O)CSc1cc(NS(=O)(=O)c2cccc([N+](=O)[O-])c2)c2ccccc2c1O	Pol iota inh 3.16µM, WRN inhibitor 39.8µM, POLB inh 79.4µM, Pol eta inh-1 22.4µM, Pol kappa inh-1 inconclusive | POLI cherry-pick 26.7 | GALK confirm 33.5µM | GALK redox cs 21.1µM | HEK293 viability inactive | Pol eta inh-2 26.9
O=[N+]([O-])c1ccc(N=Nc2c(Cl)cc(O)cc2Cl)cc1	none
N#Cc1ccccc1S(=O)(=O)N1CCN(C(=O)c2cc3c(s2)CCC3)CC1	Pol iota inh inconclusive, PI5P4K alpha inh inconclusive, Pol eta inh-1 20µM, Pol kappa inh-1 inconclusive (no result: POLB inh) | POLI cherry-pick inconclusive | Pol kappa inh-2 inconclusive | Pol eta inh-2 inconclusive
Cc1ccc2nc(/C(C#N)=C/c3ccc(-c4cccc(Cl)c4)o3)[nH]c2c1	Pol iota inh 79µM, POLB inh inconclusive, Pol eta inh-1 89µM, Pol kappa inh-1 50µM (no result: WRN inhibitor, PI5P4K alpha inh) | POLI cherry-pick 19 | Pol kappa inh-2 19 | Pol eta inh-2 67
COc1ccc(CSCC(=O)N/N=C/c2ccc(OCC(=O)N3CCCCC3)cc2)cc1	Pol iota inh inconclusive (no result: PI5P4K alpha inh)
CC(C)c1nc(Nc2nc3ccccc3o2)nc2c1CCCC2	none (no result: Pol iota inh, WRN inhibitor, PI5P4K alpha inh, POLB inh, Pol eta inh-1, Pol kappa inh-1) | HEK293 viability inactive
CCN(CCCNc1cc2c(c(N)c1S(=O)(=O)O)C(=O)c1ccccc1C2=O)c1ccccc1	PI5P4K alpha inh -56, Pol eta inh-1 25µM (no result: Pol iota inh, POLB inh, Pol kappa inh-1) | POLI cherry-pick 67 | Pol kappa inh-2 inconclusive | Pol eta inh-2 76
O=C(NCC(c1cccs1)S(=O)(=O)c1cccs1)c1cccc(F)c1 (stereo unspecified)	Pol iota inh inconclusive (no result: WRN inhibitor, PI5P4K alpha inh)
C=CCSc1nnc(NC(=O)C2CC(=O)N(c3ccc4c(c3)OCCO4)C2)s1 (stereo unspecified)	none (no result: POLB inh)
O=C(N/N=C/c1ccc(O)cc1O)C(=O)N/N=C/c1ccc(O)cc1O	Pol iota inh inconclusive, POLB inh inconclusive | POLI cherry-pick 9.5 | Pol eta inh-2 17
COc1ccc(NC(=O)/C=C/c2ccco2)cn1	POLB inh inconclusive
Cc1ccc2nc(/C(C#N)=C/c3cccc(Br)c3)[nH]c2c1	Pol iota inh inconclusive, POLB inh 22µM, Pol eta inh-1 56µM (no result: WRN inhibitor, PI5P4K alpha inh) | POLI cherry-pick 42 | Pol kappa inh-2 17 | Pol eta inh-2 60
COc1ccc(OC)c(NC(=O)Cn2cc(C(=O)c3cccs3)c3ccccc32)c1	POLB inh inconclusive (no result: WRN inhibitor, PI5P4K alpha inh)
Cc1ccc(-n2cccc2/C=C2\C(=N)N3N=C(c4ccco4)SC3=NC2=O)cc1	Pol iota inh 20µM, WRN inhibitor inconclusive, PI5P4K alpha inh inconclusive, POLB inh 10µM, Pol eta inh-1 14.1µM, Pol kappa inh-1 inconclusive | POLI cherry-pick inconclusive | Pol eta inh-2 75.7
Cc1ccccc1NC(=O)CN1CCOCC1	none
O=C(Cn1c(=O)n(Cc2ccco2)c(=O)c2c3c(sc21)CCCC3)Nc1ccccc1	Pol iota inh inconclusive
NS(=O)(=O)c1ccc(NC2=CC(=O)C(=O)c3ccccc32)cc1	Pol iota inh inconclusive, WRN inhibitor inconclusive, POLB inh inconclusive, Pol eta inh-1 inconclusive | POLI cherry-pick inconclusive | GALK confirm 15µM | GALK redox cs 11µM | HEK293 viability inactive | Pol eta inh-2 inconclusive
O=C(CSc1nc2[nH]c(=O)cc(O)c2s1)Nc1nncs1	none (no result: POLB inh)
O=S(=O)(O)c1cc(O)c(N=Nc2ccc(O)cc2O)c2ccccc12	WRN inhibitor 40µM, PI5P4K alpha inh -78, Pol eta inh-1 10µM, Pol kappa inh-1 20µM (no result: Pol iota inh, POLB inh) | PGK validate 23µM | POLI cherry-pick 19 | Pol kappa inh-2 34 | Pol eta inh-2 38
CC(=O)NCCNc1nc(NC(C)C)nc2cc(-c3ccccc3)sc12	none (no result: Pol iota inh, POLB inh, Pol eta inh-1, Pol kappa inh-1)
COc1cn(CC(=O)Nc2ccc(C)cc2)c(CN2CCCCC2)cc1=O	none (no result: WRN inhibitor, PI5P4K alpha inh)
Cc1c(C)n(C(=O)CSc2nc3ccccc3[nH]2)c2ccccc12	Pol iota inh inconclusive, WRN inhibitor inconclusive, POLB inh 8.91µM, Pol eta inh-1 inconclusive, Pol kappa inh-1 inconclusive | POLI cherry-pick inconclusive | Pol eta inh-2 37.9

High-throughput results (PubChem BioAssay)
